The values that follow come from PubChem BioAssay (NCI).

The panel holds about 83,000 compounds, 20% with a hit somewhere; the sample as a whole holds those more often.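 How to read the values: 0–100, growth inhibition (40 = 60% inhibited); 0, no net growth; -100 to 0, cell death (-40 = 40% of starting cells died; -100 = all dead).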 Values without a mark were called inactive. Activity calls are given as the source filed them. The calls were made as follows: active = growth percent below 10; inactive = the rest.

Test systems include NCI-H23 lung; NCI-H226 lung; HOP-62 NSCLC; NCI-H460 lung; HOP-92 NSCLC; NCI-H522 lung; A549/ATCC NSCLC; 786-0 renal; COLO 205 colon.
Assay in all cases: NCI-60 one-dose screen, 48 h (100 = growth as untreated, 0 = no growth, -100 = all killed)
Common to all, as to conditions: 10 µM

With `CCCCCCCCCCOC(c1ccccc1)c1ccccc1`, the growth is 83% in the assay on NCI-H23 lung; 85.5% in the assay on NCI-H226 lung; 87.8% in the assay on HOP-62 NSCLC; 101% in the assay on NCI-H460 lung; 103% in the assay on HOP-92 NSCLC; 75.8% in the assay with NCI-H522 lung. Further, the results for the growth in the assay with A549/ATCC NSCLC, in the assay with 786-0 renal and with COLO 205 colon were 83.6%, 98% and 104%, respectively.
In the case of `CC(C)(C)c1nn(-c2ccccc2)c2c1CC1(CN2Cc2ccc(Cl)cc2)C(=O)c2ccccc2C1=O`, the growth was 80.8% in the assay with NCI-H23 lung; 81.9% in the assay on NCI-H226 lung; 102% in the assay on HOP-62 NSCLC; 90.7% in the assay on NCI-H460 lung; 54.8% in the assay with HOP-92 NSCLC; 80.3% in the assay with NCI-H522 lung. In addition, the values for the growth with A549/ATCC NSCLC, in the assay on 786-0 renal and in the assay on COLO 205 colon were 70.7%, 86.7% and 117%, respectively.
As for `COc1ccc(C2=Cn3c(CCC(=O)c4nc5ccccc5[nH]4)nnc3SC2)cc1`, the growth is 94.5% in the assay on NCI-H23 lung; 89.3% in the assay with NCI-H226 lung; 93.7% with HOP-62 NSCLC; 101% in the assay on NCI-H460 lung; 77.5% in the assay with HOP-92 NSCLC; 98.6% in the assay with NCI-H522 lung. The figures for the growth in the assay on A549/ATCC NSCLC, in the assay with 786-0 renal and in the assay with COLO 205 colon were 106%, 104% and 123%, respectively.
Take `COc1cc2cc(Oc3ccc(NC(=O)Nc4ccc(C(F)(F)F)cc4)cc3)c(C)nc2cc1OC`: the growth in the assay on NCI-H23 lung was 79.3%; in the assay on NCI-H226 lung, 20.9%; with HOP-62 NSCLC it was 18.8%; with NCI-H460 lung, 42.8%; with HOP-92 NSCLC it was 56.3%; with NCI-H522 lung it was 63.2%. Also, the growth in the assay with A549/ATCC NSCLC is 32.4%; with 786-0 renal, 74.9%; in the assay with COLO 205 colon, 40.4%.
With `CC[C@H]1OC(=O)[C@H](C)[C@@H](O[C@H]2C[C@@](C)(OC)[C@@H](O)[C@H](C)O2)[C@H](C)[C@@H](O[C@@H]2O[C@H](C)C[C@H](N(C)C)[C@H]2O)[C@](C)(OC)C/C(C)=C2/O[C@@]1(C)C=C2C`, the growth in the assay on NCI-H23 lung is 83.9%; with NCI-H226 lung, 84.6%; in the assay with HOP-62 NSCLC it was 77.9%; in the assay on NCI-H460 lung it was -49.6% (active); in the assay with HOP-92 NSCLC, 36.3%; in the assay on NCI-H522 lung it was 44.4%. Also, the growth in the assay with A549/ATCC NSCLC was 61.9%; in the assay with 786-0 renal it was 72%; in the assay with COLO 205 colon, -47.3% (active).
Take `COc1cccc(N=Nc2cccc(OC)c2)c1`: the growth with NCI-H23 lung was 86.4%; in the assay with NCI-H226 lung it was 90.5%; in the assay with HOP-62 NSCLC, 82.6%; with NCI-H460 lung, 103%; in the assay with HOP-92 NSCLC, 84%; in the assay on NCI-H522 lung, 73%. Besides, the values for the growth in the assay with A549/ATCC NSCLC, in the assay with 786-0 renal and in the assay on COLO 205 colon were 83.9%, 91.3% and 107%, respectively.
`N#Cc1c(N)nc(-c2cc(F)cc(C(F)(F)F)c2)nc1-c1ccccc1F`: the growth with NCI-H23 lung was 51.9%; in the assay on NCI-H226 lung, 30.1%; in the assay with HOP-62 NSCLC, 21.9%; with NCI-H460 lung, 15.2%; with HOP-92 NSCLC it was 34.7%; in the assay with NCI-H522 lung, 68.3%. For the same molecule, the growth was 41.7% in the assay on A549/ATCC NSCLC, 1.27% (active) in the assay on 786-0 renal and 24.7% in the assay on COLO 205 colon.
Turning to `CCNCC(=O)Nc1ccc(C(=O)OCC)cc1`, the growth with NCI-H23 lung is 99.9%; with NCI-H226 lung, 109%; with HOP-62 NSCLC it was 90.5%; in the assay with NCI-H460 lung, 99.5%; with HOP-92 NSCLC it was 113%; with NCI-H522 lung it was 88.7%. Further, the results for the growth in the assay with A549/ATCC NSCLC, in the assay on 786-0 renal and in the assay on COLO 205 colon were 103%, 89.6% and 108%, respectively.
For `Clc1ccc(Cc2ccncc2)cc1`, the growth was 105% in the assay on NCI-H23 lung; 109% in the assay on NCI-H226 lung; 107% with HOP-62 NSCLC; 113% in the assay on NCI-H460 lung; 85.6% with HOP-92 NSCLC; 82% in the assay with NCI-H522 lung. For the same molecule, the growth in the assay on A549/ATCC NSCLC is 106%; in the assay on 786-0 renal, 97.3%; in the assay on COLO 205 colon it was 109%.
Regarding `Cc1c[nH]c(=O)n(Cc2nnc(CCC(=O)c3nc4ccccc4[nH]3)o2)c1=O`, the growth in the assay on NCI-H23 lung was 36.9%; with NCI-H226 lung, 31.7%; in the assay on HOP-62 NSCLC, 17.7%; in the assay on NCI-H460 lung, 9.27% (active); in the assay with HOP-92 NSCLC, 53.2%; in the assay on NCI-H522 lung it was 12.7%. The growth in the assay on A549/ATCC NSCLC was 21.1%; with 786-0 renal, 28.7%; in the assay on COLO 205 colon it was -32.7% (active).
Regarding `Nc1nc(N)c(N)c(Nc2ccc(CCO)cc2)n1`, the growth with NCI-H23 lung was 98.3%; in the assay with NCI-H226 lung, 96.2%; with HOP-62 NSCLC it was 95.6%; in the assay on NCI-H460 lung, 108%; in the assay on HOP-92 NSCLC, 118%; in the assay on NCI-H522 lung it was 91.9%. For the same molecule, the growth with A549/ATCC NSCLC was 102%; in the assay with 786-0 renal it was 109%; in the assay on COLO 205 colon, 95.5%.
Regarding `O=C(/C=C/C=C/c1c(C2CC2)nc2ccccc2c1-c1ccc(F)cc1)c1cccs1`, the growth in the assay with NCI-H23 lung is 20.7%; in the assay with NCI-H226 lung, -53.6% (active); in the assay with HOP-62 NSCLC, 24.2%; in the assay with NCI-H460 lung, -7.38% (active); with HOP-92 NSCLC, 9.27% (active); with NCI-H522 lung, 2.39% (active). In addition, the growth in the assay on A549/ATCC NSCLC was 20.6%; in the assay with 786-0 renal, 19.6%; in the assay with COLO 205 colon, -55% (active).
As to `O=C(N/N=C/c1ccc(Cl)cc1)c1ccc(Cc2n[nH]c(=O)c3cccnc23)cc1`, the growth was 90.6% in the assay with NCI-H23 lung; 96.1% with NCI-H226 lung; 97.3% with HOP-62 NSCLC; 109% in the assay on NCI-H460 lung; 95.2% in the assay with HOP-92 NSCLC; 103% with A549/ATCC NSCLC. Moreover, the results for the growth with 786-0 renal and in the assay on COLO 205 colon were 101% and 104%, respectively.
As for `CC[C@@H](C(=O)[C@@H](C)[C@@H](O)[C@H](C)[C@@H]1O[C@@H]([C@@H](CC)C(=O)O)CC[C@@H]1C)C1O[C@]2(C=CC(=O)[C@]3(CC[C@@](C)([C@H]4CC[C@](O)(CC)[C@H](C)O4)O3)O2)[C@H](C)C[C@@H]1C` (some centres undefined), the growth with NCI-H23 lung was 30.5%; in the assay with NCI-H226 lung it was 28.3%; in the assay with HOP-62 NSCLC it was 41.9%; with NCI-H460 lung, 23.8%; in the assay on HOP-92 NSCLC, 73.5%; with A549/ATCC NSCLC, 28.3%. The growth in the assay with 786-0 renal is 24.7%; with COLO 205 colon, 10.1%.
